# Source: PubChem BioAssay
# Results filed as inconclusive are left out. For some of these results: Potency and affinity values are given separately. The source made the active and inactive calls. Unless noted, the rule behind the calls is not given here.
# Legend:
# [1] = antimalarial activity against Dd2 strain (AID 2302;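 active = growth inhibition above 50% at the single 2 µM test dose, taken to imply half-maximal potency below 2 µM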;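 note: 0% = DMSO untreated growth and 100% = chloroquine plus artemisinin killed control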); conditions: P. falciparum Dd2 in RBCs, LDH growth readout, 72 h; at 2 µM; stronger effect = higher value
# [2] = human hepatoma cell viability loss – ATP luminescence, cytotoxicity control for P. falciparum antimalarial project, primary screen (AID 2303;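 active = inhibition above 50%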;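 note: 0% = DMSO wells and 100% = digitonin-killed cells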); conditions: HepG2 viability, 24-48 h, at 10 µM, stronger effect = higher value
# [3] = target: L-lactate dehydrogenase (Plasmodium falciparum (isolate CDC / Honduras)) (UniProt Q27743); assay: PfLDH activity inhibition – cell lysate, 3D7 strain, counter-screen for P. falciparum growth inhibition project (AID 2304);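 note: 0% = vehicle and 100% = reference inhibitor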; conditions: P. falciparum 3D7 crude extract, LDH APAD/NBT absorbance; at 2 µM; stronger effect = higher value
# [4] = inhibition of 3D7 malaria parasite growth – strain 3D7 (AID 2306);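 note: 0% = DMSO wells and 100% = chloroquine plus artemisinin control wells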; conditions: P. falciparum 3D7 erythrocytic growth, LDH absorbance, 72 h; at 2 µM; stronger effect = higher value
# [5] = target: Plasmodium falciparum protein kinase 6 (PK6, PF3D7_1337100) (UniProt Q8IDW1); assay: PfPK6 kinase inhibitors, biochemical, TCAMS library (AID 1159586); conditions: recombinant PfPK6, Kinase-Glo ATP depletion luminescence
# [6] = target: Protein kinase 7 (PK7), Plasmodium falciparum 3D7 (PF3D7_0213400) (UniProt Q7YTF7); assay: inhibition of Plasmodium PK7 catalytic activity – biochemical, TCAMS antimalarial set, Kinase-Glo luminescence (AID 1159587); conditions: recombinant PfPK7, Kinase-Glo ATP depletion luminescence
# [7] = target: Calcium-dependent protein kinase 4 (Plasmodium falciparum (isolate 3D7)) (UniProt Q8IBS5); assay: PfCDPK4 kinase inhibitors, biochemical, TCAMS library (AID 1159588; cut-off not given, nearly all actives have IC50 up to about 0.91 µM); conditions: recombinant PfCDPK4, Kinase-Glo ATP depletion luminescence
# [8] = viability loss with induced miR-34 in A549 – imaging, A549 dox-inducible miR-34, nuclei and caspase counts, primary screen (AID 1347080;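 active = compounds whose cell count with miR-34 switched on is under 0.7 times the count with it off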); conditions: A549 miR-34 inducible, Hoechst nuclei count, 48 h
# [9] = blockers of cellular phospholipid synthesis – cell-based, LOPAC library, screen 4, primary screen (AID 1347384); conditions: animal cells, phospholipid biosynthesis inhibition screen; at 10 µM
# [10] = galactose survival enhancers in mitochondrial complex I cybrids – cell-based, galactose medium, ATP luminescence, primary screen (AID 1645843;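 active = z-score of at least 1.8 in each of two replicates, scored against plate mean and spread of sample wells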;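 note: positive z means more ATP and so rescue of galactose-driven cybrid death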); conditions: complex I mutant cybrid cells, 72 h, stronger effect = higher value
# [11] = viability loss in pontine glioma line – cell-based, SU-DIPG-XVII, MIPE5.0, CellTiter-Glo, qHTS, dose response (AID 1347060; cut-off not given, nearly all actives have AC50 up to about 26 µM;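 note: cells exposed to compound for 48 hours before viability readout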); conditions: CellTiter-Glo ATP luminescence
# [12] = viability loss in pontine glioma line – cell-based, JHH-DIPG-1, MIPE4.0, CellTiter-Glo, qHTS, dose response (AID 1347062; cut-off not given, nearly all actives have AC50 up to about 27 µM;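 note: cells exposed to compound for two days before readout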); conditions: JHH-DIPG-1 viability, CellTiter-Glo ATP luminescence
# [13] = viability loss in pontine glioma line – cell-based, SU-DIPG-IV, MIPE4.0, CellTiter-Glo, qHTS, dose response (AID 1347063; cut-off not given, nearly all actives have AC50 up to about 30 µM;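 note: compound exposure lasted 48 hours before the viability readout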); conditions: CellTiter-Glo ATP luminescence
# [14] = viability loss in pontine glioma line – cell-based, SU-DIPG-XXV, MIPE5.0, CellTiter-Glo, qHTS, dose response (AID 1347065; cut-off not given, nearly all actives have AC50 up to about 26 µM;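 note: cells exposed to compound for 48 hours before ATP readout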); conditions: CellTiter-Glo ATP luminescence
# [15] = growth inhibition of DIPG cells – cell-based, MIPE4.0 library, CellTiter-Glo luminescence, qHTS (AID 1347066; cut-off not given, nearly all actives have AC50 up to about 30 µM;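 note: cells exposed to compound for 48 hours before readout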); conditions: SU-DIPG-VI viability, CellTiter-Glo ATP luminescence
# [16] = JHH-DIPG-1 glioma cell viability, MIPE5.0 library, CellTiter-Glo luminescence, qHTS (AID 1347067; cut-off not given, nearly all actives have AC50 up to about 26 µM;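 note: cells exposed to compound for 48 hours before readout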); conditions: JHH-DIPG-1 glioma viability, CellTiter-Glo ATP luminescence
# [17] = growth inhibition of DIPG cells – cell-based, MIPE5.0 library, qHTS (AID 1347068; cut-off not given, nearly all actives have IC50 up to about 30 µM;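 note: cells exposed to compound for 48 hours before viability readout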); conditions: SU-DIPG-XXV viability
# [18] = compounds altering HSF1 focus formation in cells – imaging, Selleck Cancer Library (AID 1347162; in the data active = plate-normalised HSF1 focus index below about 0.46); conditions: human cells, HSF1 nuclear foci imaging, at 10 µM; SSMD: measured here: HSF1 foci SSMD mean; cell count: measured here: cell number; plate-normalised HSF1 focus index: stronger effect = lower value
# [19] = stronger effect = lower value, cell number ratio, induced over uninduced
# [20] = measured here: relative caspase fold change +Dox/-Dox
# [21] = measured here: total cells with miR-34 induction, stronger effect = lower value
# [22] = measured here: total cells without miR-34 induction
# Protein kinase 7 (PK7), Plasmodium falciparum 3D7 (PF3D7_0213400), sequence (Q7YTF7 1-343): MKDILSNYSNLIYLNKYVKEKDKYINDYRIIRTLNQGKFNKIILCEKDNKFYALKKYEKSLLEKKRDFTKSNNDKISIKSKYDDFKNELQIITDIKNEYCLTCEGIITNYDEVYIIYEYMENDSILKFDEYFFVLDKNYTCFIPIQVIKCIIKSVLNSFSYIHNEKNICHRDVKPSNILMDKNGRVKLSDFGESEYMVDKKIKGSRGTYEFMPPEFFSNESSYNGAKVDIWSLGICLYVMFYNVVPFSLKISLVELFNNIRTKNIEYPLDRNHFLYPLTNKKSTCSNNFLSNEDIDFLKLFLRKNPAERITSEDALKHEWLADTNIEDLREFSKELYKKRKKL
# L-lactate dehydrogenase (Plasmodium falciparum (isolate CDC / Honduras)), sequence (Q27743 whole entry, looked up): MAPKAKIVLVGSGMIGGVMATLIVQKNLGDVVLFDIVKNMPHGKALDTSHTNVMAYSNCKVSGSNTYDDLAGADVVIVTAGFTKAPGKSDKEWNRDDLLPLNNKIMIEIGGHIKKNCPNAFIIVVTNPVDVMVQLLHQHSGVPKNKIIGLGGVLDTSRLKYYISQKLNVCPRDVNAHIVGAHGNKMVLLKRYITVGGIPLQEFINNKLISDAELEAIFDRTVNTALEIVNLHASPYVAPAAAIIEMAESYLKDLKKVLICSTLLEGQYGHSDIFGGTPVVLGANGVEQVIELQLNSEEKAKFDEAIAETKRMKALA
# Calcium-dependent protein kinase 4 (Plasmodium falciparum (isolate 3D7)), sequence (Q8IBS5 whole entry, looked up): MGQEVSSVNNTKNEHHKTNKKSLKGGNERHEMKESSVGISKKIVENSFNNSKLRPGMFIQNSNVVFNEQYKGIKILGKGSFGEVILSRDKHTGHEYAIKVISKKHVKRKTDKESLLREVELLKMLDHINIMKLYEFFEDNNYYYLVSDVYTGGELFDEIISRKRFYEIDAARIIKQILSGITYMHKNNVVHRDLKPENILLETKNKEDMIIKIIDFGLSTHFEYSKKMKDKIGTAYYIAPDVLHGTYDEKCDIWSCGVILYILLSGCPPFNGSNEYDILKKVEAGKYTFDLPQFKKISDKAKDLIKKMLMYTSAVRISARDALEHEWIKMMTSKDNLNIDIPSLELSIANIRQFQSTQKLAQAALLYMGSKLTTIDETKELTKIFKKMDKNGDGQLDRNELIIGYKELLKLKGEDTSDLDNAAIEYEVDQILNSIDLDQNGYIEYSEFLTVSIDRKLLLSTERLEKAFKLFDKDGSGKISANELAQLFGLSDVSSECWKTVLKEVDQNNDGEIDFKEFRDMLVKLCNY
# Plasmodium falciparum protein kinase 6 (PK6, PF3D7_1337100), sequence (Q8IDW1 1-305): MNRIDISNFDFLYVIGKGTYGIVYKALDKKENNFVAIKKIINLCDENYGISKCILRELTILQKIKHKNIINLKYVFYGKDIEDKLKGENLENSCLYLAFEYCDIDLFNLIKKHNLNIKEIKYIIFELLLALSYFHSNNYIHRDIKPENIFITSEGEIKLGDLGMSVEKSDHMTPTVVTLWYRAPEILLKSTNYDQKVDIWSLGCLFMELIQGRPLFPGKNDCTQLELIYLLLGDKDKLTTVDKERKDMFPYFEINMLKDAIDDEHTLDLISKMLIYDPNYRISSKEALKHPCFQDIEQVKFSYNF
compound,measurement,setting,value
COCCOc1ccc(Nc2nccc(-c3c(-c4cccc(NC(=O)c5c(F)cccc5F)c4)nn4ccccc34)n2)cc1Cl,growth inhibition,[1],97% (active)
same,inhibition,[2],53% (active)
same,inhibition,[3],4% (inactive)
same,growth inhibition,[4],99% (active)
same,outcome,[5],inactive
same,outcome,[6],inactive
CNC(=O)c1ccccc1Nc1nc(Nc2ccc(N3CCOCC3)cc2)ncc1Cl,growth inhibition,[1],97% (active)
same,inhibition,[2],75% (active)
same,inhibition,[3],-3% (inactive)
same,growth inhibition,[4],97% (active)
same,outcome,[6],inactive
same,outcome,[7],inactive
Cn1cc(-c2ccnc3[nH]c(-c4cccc(CNC5CCC(O)CC5)c4)cc23)cn1 (stereo unspecified),growth inhibition,[1],82% (active)
same,inhibition,[2],48% (inactive)
same,inhibition,[3],2% (inactive)
same,growth inhibition,[4],95% (active)
same,outcome,[6],inactive
same,outcome,[7],inactive
O=C(NCC(c1ccc(C(F)(F)F)cc1)N1CCCC1)c1cc(-c2ccncc2)c(-c2cccc(O)c2)o1 (stereo unspecified),growth inhibition,[1],53% (active)
same,inhibition,[2],9% (inactive)
same,inhibition,[3],0% (inactive)
same,growth inhibition,[4],95% (active)
same,outcome,[5],inactive
same,outcome,[6],inactive
O=c1[nH]ccc2nc(N[C@@H]3CCCNC3)nc(Nc3ccc(S(=O)(=O)N4CCOCC4)cc3)c12,growth inhibition,[1],99% (active)
same,inhibition,[2],13% (inactive)
same,inhibition,[3],0% (inactive)
same,growth inhibition,[4],96% (active)
same,outcome,[6],inactive
same,outcome,[7],inactive
COc1ccc(Nc2ncc3c(-c4cccc(NC(=O)Cc5ccc(O)cc5)c4)c[nH]c3n2)cc1OC,growth inhibition,[1],99% (active)
same,inhibition,[2],48% (inactive)
same,inhibition,[3],-2% (inactive)
same,growth inhibition,[4],102% (active)
same,outcome,[6],inactive
same,outcome,[7],inactive
CCn1c(-c2nonc2N)nc2c(-c3ccccc3)ncc(OCCCNCCCN3CCOCC3)c21,growth inhibition,[1],91% (active)
same,inhibition,[2],28% (inactive)
same,inhibition,[3],-7% (inactive)
same,growth inhibition,[4],100% (active)
same,outcome,[5],inactive
same,outcome,[6],inactive
Cn1c(=O)c(-c2c(Cl)cccc2Cl)cc2cnc(Nc3ccc(N4CCOCC4)cc3)nc21,growth inhibition,[1],97% (active)
same,inhibition,[2],64% (active)
same,inhibition,[3],4% (inactive)
same,growth inhibition,[4],98% (active)
same,outcome,[6],inactive
same,outcome,[7],inactive
same,fold change,[8]; [19],1.06 (inactive)
same,fold change,[8]; [20],1.37
same,cell count,[8]; [21],814
same,cell count,[8]; [22],768
same,outcome,[9],inactive
same,z-score,[10],-1.38 (inactive)
CN1CCN(c2ccc(Nc3nccc(-c4cnn5ncccc45)n3)cc2Cl)CC1,growth inhibition,[1],92% (active)
same,inhibition,[2],65% (active)
same,inhibition,[3],0% (inactive)
same,growth inhibition,[4],95% (active)
same,outcome,[6],inactive
same,outcome,[7],inactive
COc1ccc(Nc2ncc(OC)c(Nc3ccccc3C(N)=O)n2)cc1N1CCN(C)CC1,growth inhibition,[1],96% (active)
same,inhibition,[2],63% (active)
same,inhibition,[3],0% (inactive)
same,growth inhibition,[4],100% (active)
same,outcome,[6],inactive
same,outcome,[7],inactive
CC(C)(CN)c1cc(-c2ccc(Cl)c(O)c2)c(-c2ccncc2)o1,growth inhibition,[1],97% (active)
same,inhibition,[2],44% (inactive)
same,inhibition,[3],7% (inactive)
same,growth inhibition,[4],92% (active)
same,outcome,[5],inactive
same,outcome,[6],inactive
COc1cc(Nc2nccc(-c3c(-c4cccc(NC(=O)c5c(F)cccc5F)c4)nn4ccccc34)n2)cc(OC)c1OC,growth inhibition,[1],98% (active)
same,inhibition,[2],74% (active)
same,inhibition,[3],4% (inactive)
same,growth inhibition,[4],98% (active)
same,outcome,[5],inactive
same,outcome,[6],inactive
NS(=O)(=O)c1ccc(Nc2nccc(-c3c(-c4cccc(NC(=O)c5c(F)cccc5F)c4)nn4ccccc34)n2)cc1,growth inhibition,[1],89% (active)
same,inhibition,[2],83% (active)
same,inhibition,[3],-7% (inactive)
same,growth inhibition,[4],93% (active)
same,outcome,[6],inactive
same,outcome,[7],inactive
CN1CCN(c2ccc(Nc3nccc(-c4c(-c5cccc(NC(=O)c6c(F)cccc6F)c5)nn5ccccc45)n3)cc2)CC1,growth inhibition,[1],98% (active)
same,inhibition,[2],86% (active)
same,inhibition,[3],-3% (inactive)
same,growth inhibition,[4],98% (active)
same,outcome,[5],inactive
same,outcome,[6],inactive
CN(C)Cc1cccc(-c2cc3c(-c4cnn(C)c4)c(Cl)cnc3[nH]2)c1,growth inhibition,[1],21% (inactive)
same,inhibition,[2],75% (active)
same,inhibition,[3],-5% (inactive)
same,growth inhibition,[4],96% (active)
same,outcome,[6],inactive
same,outcome,[7],inactive
CCN(CC)CCOc1ccc(Nc2ncc3cc(-c4c(Cl)cccc4Cl)c(=O)n(C)c3n2)cc1,growth inhibition,[1],91% (active)
same,inhibition,[2],72% (active)
same,inhibition,[3],1% (inactive)
same,growth inhibition,[4],90% (active)
same,outcome,[6],inactive
same,outcome,[7],inactive
same,AC50,[11],417 nM (active)
same,AC50,[12],2960 nM (active)
same,AC50,[13],4180 nM (active)
same,AC50,[14],1860 nM (active)
same,AC50,[15],20900 nM (active)
same,AC50,[16],4680 nM (active)
same,IC50,[17],2950 nM (active)
same,fold change,[8]; [19],1.1 (inactive)
same,fold change,[8]; [20],0.543
same,cell count,[8]; [21],761
same,cell count,[8]; [22],694
same,SSMD,[18],-11.2
same,cell count,[18],5360
same,plate-normalised HSF1 focus index,[18],0.335 (inactive)
same,outcome,[9],inactive
same,z-score,[10],-1.38 (inactive)
O=S1(=O)NCc2ccc(Nc3nccc(Nc4ccc5c(cnn5Cc5ccccc5)c4)n3)cc21,growth inhibition,[1],33% (inactive)
same,inhibition,[2],-8% (inactive)
same,inhibition,[3],-1% (inactive)
same,growth inhibition,[4],94% (active)
same,outcome,[6],inactive
same,outcome,[7],inactive
COc1ccc(Nc2ncc(Cl)c(Nc3cccnc3C(N)=O)n2)cc1N1CCN(C)CC1,growth inhibition,[1],97% (active)
same,inhibition,[2],77% (active)
same,inhibition,[3],6% (inactive)
same,growth inhibition,[4],95% (active)
same,outcome,[6],inactive
same,outcome,[7],inactive
CNC(=O)c1ccccc1Nc1nc(Nc2cccc(CS(C)(=O)=O)c2)ncc1C,growth inhibition,[1],95% (active)
same,inhibition,[2],74% (active)
same,inhibition,[3],-4% (inactive)
same,growth inhibition,[4],97% (active)
same,outcome,[6],inactive
same,outcome,[7],inactive
